# TSHR antagonist: Antagonists of the Thyroid Stimulating Hormone Receptor: HTS campaign; Thyrotropin receptor (Homo sapiens), P16473; TSHR-expressing cells, TSH-stimulated cAMP HTRF, 2 h; stronger effect = lower value; activity change, negative = inhibition, % at 11.5 µM; 330,000 compounds, 0.2% hits; AID 504810, 2011;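 active means activity change below a set negative limit, meaning inhibition stronger than a set level, cut at about -70% in these data; inconclusive means activity change between two set negative limits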; further: on the % scale 0 is the no-effect control and ±100 the full control effect
# Target sequence (P16473 whole entry, looked up): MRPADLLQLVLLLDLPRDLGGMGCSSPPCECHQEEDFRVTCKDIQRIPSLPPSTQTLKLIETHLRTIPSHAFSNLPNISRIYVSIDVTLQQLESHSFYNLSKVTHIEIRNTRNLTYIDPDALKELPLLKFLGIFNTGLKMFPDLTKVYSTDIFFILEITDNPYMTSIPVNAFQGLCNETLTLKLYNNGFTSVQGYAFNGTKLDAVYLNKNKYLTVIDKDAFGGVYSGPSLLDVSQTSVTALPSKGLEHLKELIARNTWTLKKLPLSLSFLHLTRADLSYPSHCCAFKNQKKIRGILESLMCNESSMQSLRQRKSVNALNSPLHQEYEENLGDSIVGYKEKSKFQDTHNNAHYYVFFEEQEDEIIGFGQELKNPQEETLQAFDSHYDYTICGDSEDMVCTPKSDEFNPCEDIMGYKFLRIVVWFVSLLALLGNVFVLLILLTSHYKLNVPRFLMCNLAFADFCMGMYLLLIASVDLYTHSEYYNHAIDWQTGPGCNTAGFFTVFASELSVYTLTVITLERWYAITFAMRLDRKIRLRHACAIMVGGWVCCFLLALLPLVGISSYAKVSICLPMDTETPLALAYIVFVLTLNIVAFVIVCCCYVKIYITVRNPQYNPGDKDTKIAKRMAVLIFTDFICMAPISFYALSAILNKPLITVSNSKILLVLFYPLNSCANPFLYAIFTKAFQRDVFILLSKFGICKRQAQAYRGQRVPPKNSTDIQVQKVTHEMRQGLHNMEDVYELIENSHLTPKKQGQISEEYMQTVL
#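 Antagonism was scored as loss of TSH-driven cAMP in TSHR cells, stimulated with 4nM TSH (EC80) for 2 hours at 37 deg C and detected by homogeneous HTRF competition immunoassay.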
# GLP1R inv ag: qHTS of GLP-1 Receptor Inverse Agonists (Inhibition Mode). Glucagon-like peptide 1 receptor (Homo sapiens), P43220. HEK293 GLP-1R CRE-luciferase, luminescence, 24 h; GLP-1R form is constitutively active. Potency, µM (top dose mostly 38.3 µM), without a hit: at the highest dose activity change, negative = inhibition, hits mostly inhibitors. 410,000 compounds, 1.6% hits; further: potency means the concentration at half of the fitted maximal effect; on the % scale 0 is the no-effect control and ±100 the full control effect; nearly all actives have a fitted effect of over 55% in size
#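 Readout was luciferase luminescence, measured 12 min after detection reagent at room temperature. Beforehand, GLP-1R reporter HEK293 cells had sat 12 h, then received compounds for 24 hr at 37 deg C.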
# PTHR1 agonist: qHTS for PTHR1 Agonists: Primary Screen; Parathyroid hormone/parathyroid hormone-related peptide receptor (Homo sapiens), Q03431; HEK293 GP2 PTHR1 cells, GloSensor cAMP luminescence, 1 h; Potency, µM (top dose mostly 115 µM), inactives show at the top dose activation, hits mostly activators; 410,000 compounds, 0.075% hits; further: potency means the concentration at half of the fitted maximal effect; nearly all actives have a fitted effect of over 55% in size
#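 HEK-293-derived GP2 cells expressing PTHR1 and a GloSensor cAMP reporter, 3,000/well, plated overnight, given luciferin plus IBMX (each 0.5 mM as added) for 1 h at 37 °C, then compound for 1 h at 37 °C. Luminescence was read after 15 min at room temperature.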
# GLP1R ag: qHTS of GLP-1 Receptor Agonists | Potency, µM (top dose mostly 45.6 µM), without a hit: top-dose activation, usual class: activators | HEK293 GLP-1R CRE-luciferase, luminescence, 4-6 h; cells express a hypersensitive GLP-1R form | 380,000 compounds, 0.007% hits | Glucagon-like peptide 1 receptor (Homo sapiens), P43220; further: potency means the concentration at half of the fitted maximal effect; % of control where 0% means no effect
# GLP1R cytotox: qHTS of GLP-1 Receptor Inverse Agonists: Cytotox Screen | HEK293 cAMP-luciferase reporter cells, luminescence, 24 h | 410,000 compounds, 0.13% hits | Potency, µM (highest dose often 38.3 µM), for the others: at the top dose activity change, negative = inhibition, most hits filed as inhibitors;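 further: loss of luciferase light is scored as toxicity; potency means the concentration at half of the fitted maximal effect; on the % scale 0 is the no-effect control and ±100 the full control effect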
#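 Cells in DMEM/10% Nu serum/1% pen-strep, 1536-well format. Pre-incubated 12 h, dosed with 23 nL compound, incubated a further 24 h. Luciferase detection, 12 min at room temp, luminescence.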
# * = called active by the depositor; i = inactive; ? = inconclusive; nt = not tested or not shown; [ ] = another dose, or the depositor's remark. The list is not random: actives were taken first. Their share in the collection is about 1.8%. Unless noted, the call rests on the fitted dose curve; in most records, active means well fitted curve in the direction sought with a large enough effect; inconclusive means small, poorly fitted or top-dose-only effect, or another doubt; inactive means no such curve, though single readings can be large; an effect the other way counts as inactive or inconclusive.
SMILES,TSHR antagonist,GLP1R inv ag,PTHR1 agonist,GLP1R ag,GLP1R cytotox
COc1cc(OC)cc(-c2nnc(SCC(=O)N(Cc3ccccc3)C(C)(C)C)o2)c1,-16,8.9µM*,-5%[57.5 µM],4%,8%
COc1ccc(CNC(=O)Cn2c(=O)oc3cc(S(=O)(=O)N4CCCCCC4)ccc32)cc1,nt,-31%,-26%,nt,3%
COc1ccc2sc(-c3ccc(S(C)(=O)=O)cc3)c(C#CCO)c2c1,-78*,17%,-34%,-5%,12%
O=C(/C=C/c1ccccc1)c1cc(Br)ccc(=O)c1O,-85*,?,-47%[57.5 µM],-5%,?
Cc1ncsc1C(=O)N1N=C2/C(=C/c3ccccc3)CCCC2C1c1ccccc1 (centres undefined),34,4µM*,-28%,-2%,-13%
Cc1ccc(Nc2c(-c3ccc(C)cc3)nc3c(C)cccn23)cc1,nt,10µM*,-4%,nt,-16%
C/C(=N/Nc1ccc([N+](=O)[O-])cc1)c1ccc(C)cc1C,-26,-22%,-32%,-14%,-28%
Cc1cccc(NC(c2nnc(-c3ccccc3)o2)c2ccc(F)cc2Cl)c1C (centres undefined),nt,4%,-8%,nt,10%
C(=N\Nc1nc2ccccc2[nH]1)/c1ccc2ncccc2c1,-8,?,-65%,9%,?
CCCCN1CC(c2nc3ccccc3n2CCCCOc2ccc(C)c(C)c2)CC1=O (centres undefined),nt,?,-14%,nt,-21%
COc1cc(NCc2ccc3nc(N)nc(N)c3c2C)cc(OC)c1OC,nt,nt,nt,25%,nt
CCOC(=O)[C@H](CCc1ccccc1)N[C@H]1CCCN2CCC[C@@H](C(=O)O)N2C1=O,nt,nt,nt,1%,nt
COc1ccc(N(CC(=O)N2CCN(c3ccc(Cl)cc3)CC2)S(=O)(=O)c2c(C)n[nH]c2C)cc1,-1,11µM*,-10%,13%,-11%
COc1ccccc1NS(=O)(=O)c1cccc(NC(=O)Nc2ccccc2)c1,-10,5.6µM*,-24%,-10%,?
Cc1ccc(-c2noc(-c3cccnc3N(C)Cc3ccc(Cl)cc3)n2)cc1,nt,12%,i,nt,1%
COc1ccc(C(=O)NCc2nnc(SCC(=O)Nc3ccccc3)n2-c2ccc(F)cc2)cc1,nt,-18%,-24%,0%,-13%
CCCCCc1ccc(OCCOCCn2c[n+](C)c3ccccc32)c(CCCCC)c1,-26,?,-48%,4%,?
CCOc1ccc(-c2ccc(SC)nn2)cc1,5,2.2µM*,-34%,-2%,-2%
Cc1n[nH]c(C)c1S(=O)(=O)N(CC(=O)NCc1ccccc1Cl)c1ccc(C(C)C)cc1,nt,10µM*,-58%,-6%,-15%
COc1ncnc2c1ncn2CCCNCC(c1ccccc1)c1ccccc1,nt,-24%,-26%,7%,-8%
COc1ccc(OCC(O)Cn2ccnc2C)cc1 (centres undefined),-4,10%,10µM*,-2%,-16%
CC(=O)NCCC(=O)N1CCc2c([nH]c3ccccc23)C1c1cccc(Cl)c1 (centres undefined),-4,5µM*,i,12%,-16%
CCCCn1c(N)c(N(CCOC)C(=O)COC(=O)COc2cc(C)c(Cl)cc2C(C)C)c(=O)[nH]c1=O,-4,10µM*,-7%,11%,-12%
COC(=O)c1cn(NC(=O)C2CCC(C)CC2)c(=O)c2ccccc12 (centres undefined),-10,-23%,i,1%,-16%
Cc1nc(-c2ccccc2)sc1CCNS(=O)(=O)c1ccccc1,nt,-4%,-7%,9%,-5%
Cc1cc(NC(=O)CSc2nc3cc(Cl)ccc3o2)no1,-3,2.5µM*,i,5%,?
O=C(N/N=C\c1c(O)ccc2ccccc12)c1ccc(O)cc1,-9,?,2%,-4%,?

# Assay outcomes from PubChem.
